Where “and” joins values, the source holds several entries; their conditions need not be identical. Identical values can stand only once. Some compounds were tested as several samples or in several runs, with calls that do not always agree. Calls of active or inactive are those of the source. Entries that show only a call come without a potency. Unless noted, calls follow the shape of the dose curve; as a rule, active = well fitted curve in the direction sought with a large enough effect in the repeat runs; inconclusive = weak or mixed curves; inactive = no such curve, though single readings can be large; an effect the other way counts as inactive or inconclusive.
What was measured:
[1] = qHTS assay for small molecules that induce genotoxicity in human embryonic kidney cells expressing luciferase-tagged ATAD5 (AID 651632); also: nearly all actives have a fitted effect of over 15% in size
Summary of the method: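 Reporter cells (HEK293T) express luciferase-tagged ATAD5, a protein that accumulates after DNA damage. Treat 16 hr at 37C/5% CO2, add Amplite, wait 30 min at RT, and read luminescence.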

[2] = qHTS assay for small molecules that induce genotoxicity in human embryonic kidney cells expressing luciferase-tagged ATAD5 - cell viability (AID 651634; calls by dose curve; also: nearly all actives have a fitted effect of over 25% in size; also: potency is read from the fitted curve at half-maximal effect)
Summary of the method: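 Seeding of 2,000 HEK293T ATAD5-luciferase cells per well preceded pin-tool compound transfer. Plates sat 15.5 hr at 37C under 5% CO2, then fluorescence was read after 30 min with CellTiter-Fluor.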

[3] = qHTS assay for small molecule disruptors of the mitochondrial membrane potential (AID 720635); also: potency is read from the fitted curve at half-maximal effect
Summary of the method: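 Mitochondrial membrane potential tracked with Mito-MPS dye, red aggregates (ex 540/em 590 nm) against green monomers (ex 490/em 535 nm). Compound treatment 1 hr at 37C, dye 30 min in HepG2.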

[4] = qHTS assay to test for compound auto fluorescence at 590 nm (red) in HepG2 cells (AID 720674)
Summary of the method: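 Red autofluorescence (Ex/Em 540/590 nm, Rose Bengal sodium equivalents) was measured in HepG2 cells, 2,000 per well in MEM plus 10% FBS, plated overnight at 37 C. Readings were taken 1 hr after adding 23 nL compound or DMSO, at 37 C and 5% CO2.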

[5] = qHTS assay to test for compound auto fluorescence at 535 nm (green) in HepG2 cells (AID 720675); also: potency is read from the fitted curve at half-maximal effect
[6] = qHTS assay to test for compound auto fluorescence at 460 nm (blue) in HEK293 cells (AID 720678); also: potency is read from the fitted curve at half-maximal effect
Summary of the method: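 Blue-channel (Ex/Em 405/460 nm) intensity measured in HEK293 cultures after overnight compound exposure at 37C; signal expressed relative to triamterene. Cells plated 2,000 per well in 10% dialyzed FBS medium and allowed 4-5 hr to attach.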

[7] = qHTS assay to test for compound auto fluorescence at 590 nm (red) in HEK293 cells (AID 720679)
Summary of the method: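 Red-channel autofluorescence (Ex/Em 540/590 nm; Rose Bengal sodium reference) was measured after overnight 37C, 5% CO2 exposure of attached HEK293 cells, 2,000 per well in medium with 10% dialyzed FBS.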

[8] = qHTS assay to test for compound auto fluorescence at 535 nm (green) in HEK293 cells (AID 720680); also: potency is read from the fitted curve at half-maximal effect
[9] = qHTS assay to test for compound auto fluorescence at 460 nm (blue) in HEK293 cell free culture (AID 720681); also: potency is read from the fitted curve at half-maximal effect
Summary of the method: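 Blue fluorescence (Ex 405/Em 460 nm, triamterene-equivalent) was read immediately after pin transfer of compound or DMSO into medium (DMEM, 10% FBS) without cells.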

[10] = qHTS assay to test for compound auto fluorescence at 535 nm (green) in HEK293 cell free culture (AID 720682)
Summary of the method: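 No cells present: wells hold DMEM supplemented with 10% FBS, into which compound or vehicle is pinned. Green emission is then recorded (485 nm excitation, 535 nm emission) and scaled to fluorescein.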

[11] = qHTS assay to test for compound auto fluorescence at 590 nm (red) in HEK293 cell free culture (AID 720683)
Summary of the method: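 Red-channel autofluorescence of compounds in culture medium (DMEM, 10% FBS), no cells, measured at 540/590 nm. Rose Bengal sodium is the reference fluorophore for equivalence.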

[12] = qHTS assay to test for compound auto fluorescence at 590 nm (red) in HepG2 cell free culture (AID 720684)
Summary of the method: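 Steps: dispense MEM/10% FBS medium, no cells; pin compound or DMSO vehicle; read red channel, Ex/Em 540/590 nm. Output given as Rose Bengal sodium equivalents.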

[13] = qHTS assay to test for compound auto fluorescence at 460 nm (blue) in HepG2 cell free culture (AID 720685)
Summary of the method: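 Compound (23 nL) or DMSO pinned into cell-free MEM with 10% FBS; blue fluorescence read at 405/460 nm excitation/emission, expressed as auto-fluorescence equivalency to triamterene.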

[14] = qHTS assay to test for compound auto fluorescence at 535 nm (green) in HepG2 cell free culture (AID 720686); also: potency is read from the fitted curve at half-maximal effect
[15] = qHTS assay to test for compound auto fluorescence at 460 nm (blue) in HepG2 cells (AID 720687)
Summary of the method: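 Blue-channel autofluorescence (Ex/Em 405/460 nm, triamterene-equivalent) was measured after 1 hr compound exposure at 37 C, 5% CO2. Cells were HepG2, plated overnight at 37 C in MEM plus 10% FBS.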

[16] = target: Glucocorticoid receptor (Homo sapiens) (UniProt P04150); assay: qHTS assay to identify small molecule agonists of the glucocorticoid receptor (GR) signaling pathway (AID 720691; active = well fitted activation curve with a large enough effect in the signal ratio in the repeat runs, not every such curve was filed as active; inconclusive = weak or mixed curves, or effect the other way; inactive = no such curve, though single readings can be large or run the other way; the % refers to the signal ratio; also: potency is read from the fitted curve at half-maximal effect)
Sequence of Glucocorticoid receptor (Homo sapiens) (P04150 whole entry, looked up): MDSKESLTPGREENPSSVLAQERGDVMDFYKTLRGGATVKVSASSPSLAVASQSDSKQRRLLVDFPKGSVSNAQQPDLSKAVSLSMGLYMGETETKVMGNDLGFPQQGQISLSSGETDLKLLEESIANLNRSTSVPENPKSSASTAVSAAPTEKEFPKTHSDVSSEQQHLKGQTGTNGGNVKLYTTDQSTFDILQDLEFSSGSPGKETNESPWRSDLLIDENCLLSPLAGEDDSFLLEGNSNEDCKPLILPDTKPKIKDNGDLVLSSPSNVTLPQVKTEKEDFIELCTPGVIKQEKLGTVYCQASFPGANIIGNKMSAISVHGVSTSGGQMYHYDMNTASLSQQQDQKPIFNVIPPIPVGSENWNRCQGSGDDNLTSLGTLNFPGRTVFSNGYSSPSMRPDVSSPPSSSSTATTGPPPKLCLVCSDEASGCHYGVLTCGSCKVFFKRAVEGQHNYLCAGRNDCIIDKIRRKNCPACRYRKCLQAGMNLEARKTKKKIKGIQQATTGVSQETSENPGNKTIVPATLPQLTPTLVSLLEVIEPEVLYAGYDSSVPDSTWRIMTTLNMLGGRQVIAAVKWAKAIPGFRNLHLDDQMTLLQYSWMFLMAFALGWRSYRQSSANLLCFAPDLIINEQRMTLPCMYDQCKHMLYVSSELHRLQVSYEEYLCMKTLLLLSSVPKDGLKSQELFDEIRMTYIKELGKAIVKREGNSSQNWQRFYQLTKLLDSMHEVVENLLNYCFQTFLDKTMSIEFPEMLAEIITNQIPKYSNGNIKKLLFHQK
Summary of the method: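 Reporter read-out: fluorescence intensity following 2 h room-temperature LiveBLAzer B/G FRET substrate loading. Prior step: GR-bla HeLa cells held 4 h, then treated 18 h at 37 C.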

[17] = qHTS assay for small molecule disruptors of the mitochondrial membrane potential - cell viability (AID 720634; calls by dose curve; also: nearly all actives have a fitted effect of over 20% in size; also: potency is read from the fitted curve at half-maximal effect)
Summary of the method: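 Measuring cytotoxicity alongside mitochondrial potential, the screen quantified ATP by luminescence in HepG2 cells after 1 hr compound incubation and a 30 min room-temperature CellTiter-Glo step.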

[18] = qHTS assay for small molecule agonists of the p53 signaling pathway - cell viability (AID 651633; calls by dose curve; also: nearly all actives have a fitted effect of over 30% in size; also: potency is read from the fitted curve at half-maximal effect)
Summary of the method: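 Viability counter-read: CellTiter-Glo luminescence (30 min, room temperature) in the same p53RE-bla plates. These plates had been exposed to compounds for 16 h at 37 C.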

[19] = target: Glucocorticoid receptor (Homo sapiens) (UniProt P04150); assay: qHTS assay to identify small molecule antagonists of the glucocorticoid receptor (GR) signaling pathway (AID 720692; active = well fitted inhibition curve with a large enough effect in the signal ratio in the repeat runs, not every such curve was filed as active; inconclusive = weak or mixed curves, or effect the other way; inactive = no such curve, though single readings can be large or run the other way; the % refers to the signal ratio)
Summary of the method: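 Dexamethasone (5 nM final) stimulated a stably integrated GRE-beta-lactamase reporter in HeLa cells during 18 h co-incubation with compounds; signal was quantified as fluorescence intensity of B/G FRET substrate after 2 h.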
Tags tell the direction and shape of the fitted curve or compound fluorescence and quenching.

| SMILES | Potency [1] | Potency [2] | Potency [3] | Potency [4] | Potency [5] | Potency [6] | Potency [7] | Potency [8] | Potency [9] | Potency [10] | Potency [11] | Potency [12] | Potency [13] | Potency [14] | Potency [15] | Potency [16] | Potency [17] | Potency [18] | Potency [19] |
| --- | --- | --- | --- | --- | --- | --- | --- | --- | --- | --- | --- | --- | --- | --- | --- | --- | --- | --- | --- |
| COC(=O)C1=C(C)NC(C)=C(C(=O)OCCN2CCN(C(c3ccccc3)c3ccccc3)CC2)C1c1cccc([N+](=O)[O-])c1 (configuration not stated) | inactive | 11.9 µM (active) | 10.6 µM (active) | inactive | inactive | inactive | inactive | inactive | inactive | inactive | inactive | inactive | inactive | inactive | inactive | inactive |  |  |  |
| CN1CCN2c3ccccc3Cc3ccccc3C2C1 (configuration not stated) | inactive | inactive |  | inactive | inactive | inactive | inactive | inactive | inactive |  | inactive | inactive | inactive | inactive | inactive |  | inactive |  |  |
| OCCN1CCN(CCCN2c3ccccc3Sc3ccc(C(F)(F)F)cc32)CC1 | inactive |  |  | inactive | inactive | inactive | inactive | inactive | inactive | inactive | inactive | inactive | inactive | inactive |  | inactive | inactive | 26.6 µM (active) |  |
| Nc1nc(-c2ccccc2)cs1 |  |  |  | inactive | inactive | inactive | inactive | inactive |  | inactive | inactive | inactive |  | inactive | inactive | inactive | inactive | inactive |  |
| Cc1ccc(O)c(O)c1 | inactive | inactive |  | inactive | inactive | inactive | inactive | inactive | inactive | inactive | inactive | inactive | inactive | inactive | inactive |  | inactive |  |  |
| Cc1ccc(O)c(N)c1 |  |  |  | inactive | inactive | inactive | inactive | inactive |  |  | inactive | inactive |  | inactive | inactive | inactive | inactive |  | inactive |
| COC(=O)c1ccccc1OC | inactive |  | inactive | inactive | inactive | inactive | inactive | inactive | inactive | inactive | inactive | inactive | inactive |  | inactive | inactive | inactive | inactive |  |
| CCn1c2ccccc2c2cc([N+](=O)[O-])ccc21 | inactive |  | 30.6 µM (active) | inactive | inactive | inactive |  | inactive | inactive | inactive | inactive | inactive |  | inactive |  |  | 30.6 µM (active) | inactive |  |
| Cc1cc(-c2ccc(N=Nc3cc(S(=O)(=O)O)c4ccccc4c3N)c(C)c2)ccc1N=Nc1cc(S(=O)(=O)O)c2ccccc2c1N | inactive | inactive | 12.3 µM (active) | inactive | inactive | inactive | inactive | inactive | inactive | inactive | inactive | inactive | inactive | inactive | inactive | inactive | inactive |  |  |
| COc1cccc2c1C(=O)c1c(O)c3c(c(O)c1C2=O)C[C@@](O)(C(C)=O)C[C@@H]3O[C@H]1C[C@H](N)[C@H](O)[C@H](C)O1 |  | 9.44 µM (active) and 30.8 µM (active) | 1.5 µM (active) and 4.35 µM (active) |  |  | inactive | inactive | inactive |  |  | inactive | inactive | inactive | inactive | inactive | 3.01 µM [inconclusive] (active) and 49.3 µM [inconclusive] (active) | inactive |  |  |
| O=C1OC2(c3ccc(O)cc3Oc3cc(O)ccc32)c2ccc(N=C=S)cc21 | inactive |  |  | inactive | 39.8 µM (active) | inactive | inactive | 39.8 µM [fluorescent] (active) |  |  | inactive | inactive |  | 35.5 µM [fluorescent] (active) | inactive | inactive | inactive | inactive | inactive |
| O=C(c1ccc(O)c(O)c1)c1ccc(O)cc1O | inactive |  | 3.85 µM (active) | inactive | inactive | 31.6 µM [fluorescent] (active) | inactive | inactive | 35.5 µM (active) | inactive | inactive | inactive | inactive | inactive | inactive | inactive | inactive |  |  |
| O=C1CCc2cc(OCCCCc3nnnn3C3CCCCC3)ccc2N1 | inactive | inactive |  | inactive | inactive | inactive | inactive | inactive | inactive | inactive | inactive | inactive | inactive | inactive | inactive | inactive | inactive |  |  |
| CC(=O)[C@H]1CC[C@H]2[C@@H]3CCC4=CC(=O)CC[C@]4(C)[C@H]3CC[C@]12C | inactive | inactive | 19.3 µM (active) | inactive | inactive | inactive | inactive | inactive | inactive |  | inactive | inactive | inactive | inactive | inactive |  | inactive |  |  |
| CCCCCCCCCCCCCC[N+](C)(C)Cc1ccccc1 | inactive |  | 11.9 µM (active) and 27.7 µM (active) | inactive | inactive | inactive | inactive | inactive | inactive | inactive | inactive | inactive | inactive | inactive | inactive |  | 62.1 µM (active) | 23.7 µM (active) and 69.6 µM (active) |  |
| CCCCCCCCCCCCOCCOCCOCCOCCOCCOCCOCCOCCOCCO | inactive |  | 19.7 µM (active) | inactive | inactive | inactive | inactive | inactive | inactive |  | inactive | inactive | inactive | inactive | inactive |  |  | 26.6 µM (active) |  |
| COC1=C(OC)C(=O)C(CCCCCCCCCCO)=C(C)C1=O | inactive |  |  | inactive | inactive | inactive | inactive | inactive | inactive | inactive | inactive | inactive | inactive | inactive | inactive | inactive | inactive | 29.8 µM (active) |  |
| Cc1cc(C(C#N)c2ccc(Cl)cc2)c(Cl)cc1NC(=O)c1cc(I)cc(I)c1O (configuration not stated) | inactive |  | 2.37 µM (active) | inactive | inactive | inactive | inactive | inactive | inactive | inactive | inactive | inactive |  | inactive | inactive | inactive |  | 3.35 µM (active) |  |
| O=C1c2ccccc2C(=O)N1SC1CCCCC1 | inactive |  | 54.4 µM (active) and 48.6 µM (active) | inactive | inactive | inactive | inactive | inactive | inactive | inactive | inactive | inactive | inactive | inactive | inactive |  |  | 68.5 µM (active) and inactive |  |
| O=c1oc2cc(O)ccc2c2oc3cc(O)ccc3c12 |  | inactive | 58.6 µM (active) | inactive | inactive |  | inactive | inactive | 5.01 µM (active) | inactive | inactive | inactive |  | inactive |  | inactive | inactive | inactive |  |
| CCCNCCC |  | inactive | inactive | inactive | inactive | inactive | inactive | inactive | inactive | inactive | inactive | inactive |  |  | inactive | inactive | inactive | inactive | inactive |
| C=C(C)c1cccc(C(=C)C)c1 | inactive |  | inactive | inactive | inactive | inactive | inactive | inactive | inactive | inactive | inactive | inactive | inactive | inactive |  | inactive | inactive | inactive | inactive |
| CCOC(=O)c1ccc(C2CCC(NC[C@H](O)COc3ccc(O)c(NS(C)(=O)=O)c3)CC2)cc1 (some centres not stated) | inactive | inactive |  | inactive | inactive | inactive | inactive | inactive | inactive | inactive | inactive | inactive | inactive | inactive |  |  | inactive |  |  |
| Nc1cc(Cl)c(O)c(Cl)c1 | inactive |  | 7.7 µM (active) | inactive | inactive |  |  | inactive |  | inactive | inactive | inactive |  |  | inactive | inactive | inactive |  |  |
